Measurements: the antibiotic and cytotoxicity screens of Wong et al. (2023)
Hit rate of the full screen: of about 39,000 compounds, about 1,500 (3.8%) were called active. Many of the other results were omitted from the sample, so actives are more common in it than they were.

Test system: HSkMC (human skeletal muscle cells)
Test: cytotoxicity call (relative viability < 0.9)
Conditions: 10 µM

Row | SMILES | cytotoxicity call
1 | COc1ccc(NC(=O)Nc2ccc3c(c2)C(=O)N([C@H](C)CO)C[C@H](C)[C@@H](CN(C)S(=O)(=O)c2c(C)noc2C)OCCCC[C@@H](C)O3)cc1 | inactive
2 | O=C(O)/C=C\C(=O)Nc1cccc(C(=O)O)c1 | inactive
3 | O=C1O[C@H](c2ccccc2)[C@H](c2ccccc2)N2[C@H]1[C@@H](C(=O)N1CCCCCCC1)[C@]1(C(=O)Nc3ccccc31)[C@H]2c1ccc(O)cc1 | active
4 | Cc1ccc(S(=O)(=O)Nc2ccc3c(c2)CC(=O)N([C@@H](C)CO)C[C@@H](C)[C@H](CN(C)C(=O)Nc2ccc(C(F)(F)F)cc2)O3)cc1 | inactive
5 | COc1ccc(NC(=O)Nc2cccc3c2O[C@@H](CN(C)C(=O)Nc2ccc(C(F)(F)F)cc2)[C@H](C)CN([C@H](C)CO)C3=O)cc1 | inactive
6 | O=C(CCCCCCC(=O)Nc1ccc([C@H]2C[C@H](c3ccccc3)O[C@H](c3ccncc3)O2)cc1)NO | inactive
7 | Cc1coc2c1C(=O)C(=O)c1c-2ccc2c1CCCC2(C)C | active
8 | O=C(C[C@@H]1C[C@@H]2c3cc(NS(=O)(=O)c4ccc(F)cc4)ccc3O[C@@H]2[C@H](CO)O1)NCc1ccc(Oc2ccccc2)cc1 | inactive
9 | Cc1noc(C)c1NC(=O)Nc1cccc2c1O[C@@H](CN(C)S(=O)(=O)c1ccccc1)[C@H](C)CN([C@@H](C)CO)C2=O | inactive
10 | C[C@H]1CN([C@@H](C)CO)C(=O)c2cc(NC(=O)Cc3cn(C)c4ccccc34)ccc2O[C@H]1CN(C)Cc1ccc(Cl)c(Cl)c1 | inactive
11 | C[C@@H]1CN([C@H](C)CO)C(=O)c2cc(NC(=O)c3ccncc3)ccc2O[C@H]1CN(C)S(=O)(=O)c1ccc(F)cc1 | inactive
12 | C[C@H](CO)N1C[C@H](C)[C@H](CN(C)Cc2cccc(C(F)(F)F)c2)Oc2ncc(-c3cccc(F)c3)cc2C1=O | inactive
13 | COc1ccc(CN(C)C[C@H]2Oc3ccc(NC(=O)Nc4ccc(C(F)(F)F)cc4)cc3C(=O)N([C@H](C)CO)C[C@H]2C)cc1 | inactive
14 | C[C@H]1CN([C@@H](C)CO)C(=O)c2cccc(NC(=O)Nc3ccc(C(F)(F)F)cc3)c2O[C@@H]1CN(C)Cc1ccc(C(F)(F)F)cc1 | inactive
15 | C[C@@H]1CCCCO[C@@H](CN(C)Cc2ccc(C(F)(F)F)cc2)[C@@H](C)CN([C@@H](C)CO)C(=O)c2cc(NC(=O)NC3CCCCC3)ccc2O1 | active
16 | C[C@H](CO)N1C[C@H](C)[C@@H](CN(C)C(=O)Nc2cccc3ccccc23)OCCCC[C@H](C)Oc2ccc(NC(=O)C3CCCCC3)cc2C1=O | inactive
17 | CC(C)NC(=O)N[C@H]1C=C[C@H](CC(=O)NCCN2CCCC2)O[C@H]1CO | inactive
18 | O=C(NC1CCCCC1)N1c2ccccc2C=Cc2ccccc21 | inactive
19 | C[C@@H]1CN([C@H](C)CO)C(=O)c2cc(NS(=O)(=O)c3ccc(F)cc3)ccc2O[C@H]1CN(C)Cc1ccncc1 | inactive
20 | Cc1noc(C)c1S(=O)(=O)N(C)C[C@@H]1Oc2ccc(NC(=O)CCC(F)(F)F)cc2CC(=O)N([C@H](C)CO)C[C@H]1C | inactive

Row | SMILES | cytotoxicity call
21 | CN(C)c1ccc2c(=O)[nH][nH]c(=O)c2c1 | inactive
22 | CCc1ccccc1C(=O)N1CCC[C@@H](Cn2cc(C(C)(C)N)nn2)C1 | inactive
23 | C[C@@H]1CN([C@H](C)CO)C(=O)c2ccccc2-c2ccccc2CO[C@@H]1CN(C)Cc1ccccc1C(F)(F)F | inactive
24 | C[C@@H]1CN([C@H](C)CO)C(=O)c2cccc(NC(=O)Nc3cccc4ccccc34)c2O[C@H]1CN(C)C(=O)Nc1ccccc1 | inactive
25 | COc1ccc(CN(C)C[C@@H]2Oc3ccc(NC(=O)CCN4CCOCC4)cc3CC(=O)N([C@@H](C)CO)C[C@@H]2C)cc1 | inactive
26 | C[C@@H]1CN([C@H](C)CO)C(=O)c2cccc(NC(=O)Nc3ccc(C(F)(F)F)cc3)c2O[C@@H]1CN(C)Cc1ccc(C(F)(F)F)cc1 | active
27 | C[C@H](CO)N1C[C@H](C)[C@H](CN(C)CC2CCCCC2)Oc2ccc(NC(=O)Nc3ccc(F)cc3)cc2CC1=O | inactive
28 | COc1ccc(NC(=O)Nc2ccc3c(c2)C(=O)N([C@H](C)CO)C[C@@H](C)[C@H](CN(C)S(=O)(=O)c2ccc(Cl)cc2)OCCCC[C@H](C)O3)cc1 | inactive
29 | C[C@@H]1CCCCO[C@@H](CN(C)Cc2ccccc2)[C@H](C)CN([C@@H](C)CO)C(=O)c2cc(NC(=O)Cc3ccccc3)ccc2O1 | inactive
30 | C[C@@H]1CCCCO[C@H](CN(C)Cc2ccc3c(c2)OCO3)[C@@H](C)CN([C@H](C)CO)C(=O)c2cc(NC(=O)Nc3cccc4ccccc34)ccc2O1 | inactive
31 | C[C@@H]1CN([C@H](C)CO)C(=O)c2cc(NC(=O)Nc3ccc(C(F)(F)F)cc3)ccc2O[C@@H]1CN(C)Cc1ccc(Cl)c(Cl)c1 | active
32 | C[C@@H]1CN([C@@H](C)CO)C(=O)c2cc(NS(=O)(=O)c3ccc(Cl)cc3)ccc2O[C@@H]1CN(C)Cc1ccc(C(F)(F)F)cc1 | active
33 | CN(C)CC(=O)N[C@@H]1CC[C@H](CC(=O)NCCN2CCCCC2)O[C@H]1CO | inactive
34 | COc1ccc(NC(=O)Nc2ccc3c(c2)CC(=O)N([C@@H](C)CO)C[C@@H](C)[C@H](CN(C)CC2CCCCC2)O3)cc1 | inactive
35 | Cc1ncc(NC(=O)c2ccc(CN3CCN(C)CC3)c(C(F)(F)F)c2)cc1Nc1nccc(-c2cccnc2)n1 | inactive
36 | C[C@H]1CN([C@@H](C)CO)C(=O)Cc2cc(NS(=O)(=O)c3cn(C)cn3)ccc2O[C@@H]1CN(C)S(=O)(=O)c1ccc(Cl)cc1 | inactive
37 | CCS(=O)(=O)Nc1ccc2c(c1)C(=O)N(C)[C@@H]1CC[C@H](CC(=O)NCCCN3CCOCC3)O[C@H]1CO2 | inactive
38 | COc1ccc(NC(=O)Nc2ccc3c(c2)C(=O)N([C@H](C)CO)C[C@@H](C)[C@H](CN(C)C(=O)Nc2c(C)noc2C)OCCCC[C@@H](C)O3)cc1 | inactive
39 | C=CCC[C@@H](Cc1ccc(F)cc1)C(=O)OC[C@@H](Cc1ccccc1)NC(=O)[C@H](CC=C)CC(=O)N(CCO)Cc1ccccc1 | inactive
40 | C[C@H](CO)N1C[C@H](C)[C@@H](CN(C)Cc2ccc(Cl)c(Cl)c2)Oc2ccc(NS(=O)(=O)c3ccc(Cl)cc3)cc2C1=O | active
